PubChem BioAssay (Tox21)
A number with no mark means an inactive call. Inconclusive results are not listed. A call without a number means that no potency is given here. The source made the active and inactive calls. Unless noted, calls follow the shape of the dose curve; as a rule, active = well fitted curve in the direction sought with a large enough effect in the repeat runs; inconclusive = weak or mixed curves; inactive = no such curve, though single readings can be large; an effect the other way counts as inactive or inconclusive.

Legend:
[1] = qHTS assay to identify small molecule agonists of H2AX (AID 1224845; active = well fitted activation curve with a large enough effect in the signal ratio in the repeat runs, not every such curve was filed as active; the % refers to the signal ratio)
Method in brief: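 Phospho-H2AX Ser139 measured by HTRF (ex 320 nm; em 665 and 620 nm) after 24 hr antibody incubation. Compounds, 15 concentrations, 0.76% DMSO, were applied to CHO-K1 cells for 3hr at 37C before lysis.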

[2] = qHTS assay to identify small molecule agonists of the hypoxia (HIF-1) signaling pathway (AID 1224846; active = well fitted activation curve with a large enough effect in the signal ratio in the repeat runs, not every such curve was filed as active; the % refers to the signal ratio)
Method in brief: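 Cell line: CellSensor HRE-bla ME-180; 2,000 cells/well; 0.5% dialyzed FBS; 5 h preincubation; DMSO compound pin transfer; 17 h, 37C, 5% CO2; CCF4-AM added; bla FRET signal scored for activation.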

[3] = qHTS assay to identify small molecule agonists of H2AX - cell viability counter screen (AID 1224847; calls by dose curve; also: nearly all actives have a fitted effect of over 30% in size; also: potency is read from the fitted curve at half-maximal effect)
Method in brief: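 After overnight plating of 1000 CHO-K1 cells per well, a 15-concentration compound series was applied for 3 hr at 37C. Luminescence from CellTiter-Glo, read following 30 min at room temperature, reflected cell viability.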

[4] = qHTS assay to identify small molecule antagonists of the estrogen related receptor (ERR) signaling pathway from Tox21 library (AID 1224848); also: nearly all actives have a fitted effect of over 50% in size; also: potency is read from the fitted curve at half-maximal effect
Method in brief: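 Reading was by luminescence 30 min after ONE-Glo addition. Before that, ERR cells at 2,000 per well had rested 6 h at 37 C/5% CO2 and then received pin-tooled compounds in DMSO for 18 h at 37 C.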

[5] = qHTS assay to identify small molecule agonists of the estrogen related receptor (ERR) signaling pathway from Tox21 library (AID 1224849; calls by dose curve; also: nearly all actives have a fitted effect of over 15% in size); details: ERR reporter cell line, ONE-Glo luciferase, 18 h; at 92.4 µM (top of the series) unless noted
Method in brief: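 ERR cells, 6 h pre-incubation 37 C/5% CO2; cpd in DMSO pinned; 18 h 37 C; ONE-Glo added, 30 min RT; luminescence read. Agonist mode, qHTS.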

[6] = qHTS RealTime-Glo MT Cell Viability Assay in HepG2 cells - 24 hour (AID 1224867); also: nearly all actives have a fitted effect of over 50% in size
Method in brief: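 Viability was tracked continuously by NanoLuc luminescence from prosubstrate reduced by living HepG2 cells, at successive time points over 40 h of compound exposure. Cells with reagent were preincubated 5 h at 37 °C before compound addition.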

[7] = A CellTox Green Cytotoxicity Assay to monitor cytotoxicity in HEK293 cells - 0 hour (AID 1224869); also: nearly all actives have a fitted effect of over 50% in size
Method in brief: (§1)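 Nonlytic real-time cytotoxicity: HEK293 + CellTox Green reagent plated, 5 h preincubation, pintool compound addition (23 nL in DMSO), 37 C for 40 h, fluorescence measured at successive time points.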

[8] = A CellTox Green Cytotoxicity Assay to monitor cytotoxicity in HEK293 cells - 40 hour (AID 1224871); also: nearly all actives have a fitted effect of over 45% in size
Method in brief: as §1

[9] = qHTS RealTime-Glo MT Cell Viability Assay in HEK293 cells - 32 hour (AID 1224868); also: nearly all actives have a fitted effect of over 50% in size; also: potency is read from the fitted curve at half-maximal effect
Method in brief: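 Viability tracked continuously by luminescence as live cells reduce a prosubstrate for NanoLuc; HEK293 cells preincubated 5 h, compound-treated at 37 C, and read at 0, 8, 16, 24, 32 and 40 h.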

[10] = qHTS RealTime-Glo MT Cell Viability Assay in HepG2 cells - 40 hour (AID 1224870); also: nearly all actives have a fitted effect of over 50% in size; also: potency is read from the fitted curve at half-maximal effect
Method in brief: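 Real-time viability: cells seeded at 600 per well together with NanoLuc and cell-permeant prosubstrate, compounds added after 5 h incubation. Luminescence tracked at 0, 8, 16, 24, 32 and 40 h of exposure.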

SMILES	Potency [1]	outcome [2]	Potency [3]	Potency [4]	activity change, positive = activation [5]	Potency [6]	Potency [7]	Potency [8]	Potency [9]	Potency [10]
CC(=O)[C@H]1CC[C@H]2[C@@H]3C[C@H](C)C4=CC(=O)CC[C@]4(C)[C@H]3[C@@H](O)C[C@]12C	inactive	inactive	inactive	26.6 µM (active)	-35.5% [at 42.5 µM]	inactive	inactive	inactive	–	–
C1COCO1	inactive	inactive	inactive	inactive	-2.3%	inactive	inactive	–	inactive	inactive
N#C[C@@H]1C[C@@H]2C[C@@H]2N1C(=O)[C@@H](N)C12CC3CC(CC(O)(C3)C1)C2	inactive	inactive	inactive	inactive	0.254% [at 42.5 µM]	inactive	inactive	inactive	inactive	inactive
CCCCCCOC(=O)C(C)C	inactive	inactive	inactive	inactive	7.77%	inactive	inactive	inactive	inactive	inactive
C[C@]12CCC(=O)C=C1C=C[C@@H]1[C@@H]2CC[C@@]2(C)[C@H]1CC[C@@]21CCC(=O)O1	inactive	inactive	inactive	23.7 µM (active)	-28.3% [at 42.5 µM]	inactive	inactive	–	inactive	inactive
CCCCC(CC)C(=O)OCCOCCOCCOCCOC(=O)C(CC)CCCC (configuration not stated)	inactive	inactive	inactive	30.6 µM (active)	-33%	inactive	inactive	–	–	inactive
NCC1CCCC(CN)C1 (configuration not stated)	inactive	inactive	inactive	inactive	-0.124%	inactive	inactive	inactive	inactive	inactive
CC(C)OCC1CO1 (configuration not stated)	inactive	inactive	inactive	inactive	-0.395%	inactive	inactive	inactive	inactive	inactive
CC(C)CCCCCOC(=O)CCCCC(=O)OCCCCCC(C)C	inactive	inactive	inactive	inactive	-6.86%	inactive	inactive	inactive	–	inactive
O=[N+]([O-])c1cccc(S(=O)(=O)NCCNS(=O)(=O)c2cccc([N+](=O)[O-])c2)c1	inactive	inactive	inactive	inactive	-12.7% [at 42.5 µM]	inactive	inactive	–	inactive	inactive
NC(=O)Nc1ccc(Cl)cc1	inactive	inactive	inactive	inactive	0.227%	inactive	inactive	inactive	inactive	–
CCCC1C(CC)=CC(CC)=CN1c1ccccc1 (configuration not stated)	inactive	inactive	inactive	43.3 µM (active)	-47.2%	inactive	inactive	–	13.8 µM (active)	–
CC(C)(C)C(=O)O	inactive	inactive	inactive	inactive	3.7%	inactive	inactive	–	inactive	inactive
CN1Cc2cc(C(=O)N3CCC(C4CCNCC4)CC3)ccc2N[C@@H](CC(=O)O)C1=O	inactive	inactive	inactive	inactive	7.88% [at 42.5 µM]	inactive	inactive	inactive	inactive	inactive
C[Si]1(C)O[Si](C)(C)O[Si](C)(C)O1	inactive	inactive	inactive	inactive	-9.67%	inactive	inactive	inactive	inactive	inactive
CO[C@H]1O[C@H](CO)[C@@H](O)[C@H](O)[C@H]1O	inactive	inactive	inactive	inactive	10.5%	inactive	inactive	–	inactive	inactive
Cc1ccc(Nc2nccc(N(C)c3ccc4c(C)n(C)nc4c3)n2)cc1S(N)(=O)=O	inactive	inactive	inactive	11.9 µM (active)	-54.4% [at 42.5 µM]	inactive	inactive	–	1.2 µM (active)	–
CC#N	inactive	inactive	inactive	inactive	6.68%	inactive	inactive	inactive	inactive	inactive
COc1cc2ncnc(Nc3ccc(F)c(Cl)c3)c2cc1OCCCN1CCOCC1	inactive	inactive	55.2 µM (active)	13.3 µM (active)	-47.8% [at 42.5 µM]	–	inactive	–	9.52 µM (active)	26.8 µM (active)
N#C/C(=C1/SC[C@@H](c2ccc(Cl)cc2Cl)S1)n1ccnc1	inactive	inactive	inactive	23.7 µM (active)	-40.9% [at 42.5 µM]	inactive	inactive	inactive	–	inactive
Cc1nc2ccccc2s1	inactive	inactive	inactive	inactive	1.14%	inactive	inactive	inactive	inactive	inactive
